High-throughput results as filed in PubChem BioAssay.
An excerpt weighted towards active compounds, which were near 4.6% of everything screened.
UCHL1 inh = blocks human UCHL1 ubiquitin-rhodamine cleavage; P09936; purified UCHL1, Ub-rhodamine cleavage fluorescence; inhibition, % at 20 µM; 47,000 tested, 0.2% active; AID 1645859
Target sequence (P09936 whole entry, looked up): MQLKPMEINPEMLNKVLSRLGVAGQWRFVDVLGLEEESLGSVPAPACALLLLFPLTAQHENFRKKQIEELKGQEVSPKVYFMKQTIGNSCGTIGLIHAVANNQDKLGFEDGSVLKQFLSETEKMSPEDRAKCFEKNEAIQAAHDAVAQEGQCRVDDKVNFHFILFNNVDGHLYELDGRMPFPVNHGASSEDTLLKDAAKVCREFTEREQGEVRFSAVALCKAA
USP10 inh = blocks human USP10 ubiquitin-rhodamine cleavage | Q14694 | purified USP10, Ub-rhodamine fluorescence, 60 min | inhibition, % at 20 µM | 47,000 tested, 1.1% active
USP7 inh = human USP7 deubiquitinase inhibition | inhibition, % at 20 µM | 47,000 tested, 0.3% active | purified USP7, Ub-rhodamine cleavage fluorescence | Q93009
USP8 inh = human USP8 deubiquitinase inhibition. P40818. inhibition, % at 20 µM. purified USP8, Ub-rhodamine cleavage fluorescence, 30 min. 47,000 tested, 4.2% active
* marks the source's active call; other numbers are inactive results. No stated cut-off is given here; in the data, active means inhibition above about 30%; inactive means the rest.

SMILES | UCHL1 inh | USP10 inh | USP7 inh | USP8 inh
COc1ccc(NC(=O)CCc2nc3sc4c(c3c(=O)[nH]2)CCCCC4)cc1 | -5.6 | 10.2 | 0.0 | 31.7*
CCn1ncc2c1C(COC)CN(C(=O)c1ccnnc1)C2 (configuration not stated) | -1.5 | 1.1 | 0.4 | -108.5
C[C@H]1CN(Cc2cccnc2)C[C@@]12COCCN(C(=O)NC1CC1)C2 | -3.1 | -1.3 | 0.4 | -93.7
O=C1COc2ccc(Cl)cc2CN1Cc1ccccc1 | 0.1 | 1.4 | -10.6 | -1.9
Cn1cc2nc(SCC(=O)Nc3ccc(Cl)cc3F)n(CC3CC3)c(=O)c2n1 | -0.9 | 1.4 | -13.6 | 32.0*
CCC(C(=O)Nc1cc(-c2ccccn2)no1)c1ccccc1 (configuration not stated) | 0.4 | 2.2 | 0.9 | -0.7
Cc1ccc(-c2noc(CN3CCCC(N4CCNC4=O)C3)n2)cc1 (configuration not stated) | 0.7 | -0.9 | 4.1 | 12.5
O=C(c1ccccc1)c1c(-c2ccccc2)oc2ccc(NS(=O)(=O)c3ccc(Cl)cc3)cc12 | 9.9 | 32.9* | 15.8 | 23.2
O=C(NCc1ccccc1)C(Cc1ccccc1)NS(=O)(=O)c1ccc2c(c1)OCCO2 (configuration not stated) | 2.6 | 9.7 | 10.0 | 30.7*
O=[N+]([O-])c1ccccc1C(c1c[nH]c2ccccc12)c1c[nH]c2ccccc12 | 6.2 | -3.1 | -3.6 | 81.8*
O=C1c2c(O)cccc2C2(Oc3cccc4cccc(c34)O2)C2OC12 (configuration not stated) | 27.7 | 34.2* | -5.9 | 84.1*
O=C1NCCCC1Cc1ccc(-c2cccc(C(=O)N3CCc4ccccc4C3)c2)cc1 (configuration not stated) | 4.7 | 6.4 | -3.8 | 60.6*
CCc1nc(-c2ccc(C)c(S(=O)(=O)NCc3ccccc3OC)c2)no1 | -2.2 | -2.8 | 0.0 | 3.2
CC(=O)c1cccc(NC(=O)c2cc([N+](=O)[O-])ccc2N2CCOCC2)c1 | 0.0 | 0.8 | 3.1 | -125.4
O=C(Cn1cnc2cc3c(cc21)OCCCO3)N1CCCc2ccccc21 | -9.3 | -3.6 | -9.6 | 36.9*
COc1ccc2c(c1)c1nc(C)sc1n2CCN1CCOCC1 | 1.5 | 0.4 | 0.0 | 42.7*
Cc1csc(NC(=O)c2c[nH]c3ccc(F)cc3c2=O)n1 | 25.2 | 46.2* | 14.6 | 85.3*
COc1ccc(-c2cc(-c3nnc(COC(=O)C4COc5ccccc5O4)o3)c3ccccc3n2)cc1OC (configuration not stated) | -7.8 | -9.9 | -0.4 | -7.2
Cc1ccc(CNC(=O)[C@H](C)NC(=O)C2CCN(C(=O)[C@H](Cc3ccccc3)NC(=O)OC(C)(C)C)CC2)cc1 | -0.2 | -5.5 | 0.0 | -6.4
CC(Oc1ccc(F)cc1)C(=O)Nc1ccc2nsnc2c1 (configuration not stated) | 2.6 | 2.7 | -7.3 | 83.5*
Cc1ccc(-n2ccnc2N2CCN(CC(=O)Nc3ccccc3F)CC2)cc1 | 1.0 | 0.0 | -1.7 | 6.3
C=C(C)Cn1c(CNC(=O)Cc2ccccc2)nc2ccccc21 | 1.0 | 2.2 | 0.5 | 10.0
COc1cccc(/C=C2\C(=O)N(c3cccc(C)c3)C(=O)c3ccccc32)c1 | -8.1 | -7.1 | -10.4 | 65.9*
Cc1noc(C)c1CNC(=O)c1ccc2c(c1)OCO2 | -0.3 | -3.0 | 1.7 | -1.6
CC(C)(C)C(=O)[C@@H]1[C@@H](C(=O)c2ccc3c(c2)OCO3)[C@@]2(C(=O)Nc3ccccc32)[C@H]2c3ccccc3C=CN12 | 20.8 | 16.0 | -14.8 | 92.9*
SMILES | UCHL1 inh | USP10 inh | USP7 inh | USP8 inh
CC(=O)Nc1ccc2nc(N3CCC(C(=O)N4CCN(C)CC4)CC3)cc(C)c2c1 | 4.9 | 0.3 | 4.1 | 31.3*
O=C(NCc1ccco1)c1ccc(Cn2c(SCc3ccccc3)nc3ccncc32)cc1 | 2.9 | 0.1 | 59.1* | 35.1*
CCc1nnc(-c2ccc(=O)n(CC(=O)Nc3ccc(C)c(C)c3)c2)o1 | -1.8 | 7.9 | 0.9 | 1.9
CN1c2ccc(Cl)cc2-c2nc(SCC(=O)Nc3ccc(F)cc3)ncc2S1(=O)=O | -2.5 | 10.9 | 2.7 | 50.3*
O=C(CNC1Cc2ccccc2C1)Nc1ccccc1N1CCOCC1 | 2.8 | 1.9 | 1.4 | 46.1*
COCCCNC(=O)c1sc2nc(C)c(C(=O)Nc3ccc(C)cc3C)c(-c3sccc3C)c2c1N | -2.1 | -2.9 | -10.5 | -278.5
COc1ccc(-c2noc(CC(=O)Nc3cccc(C#N)c3)n2)cc1 | -0.8 | 2.9 | 0.1 | 12.2
Cc1ncsc1C(=O)NCC[C@@]12CCCC[C@@H]1c1c([nH]c(=O)[nH]c1=O)O2 | -2.8 | -5.6 | 1.6 | -61.1
Cc1ccc2c(c1)c(=O)c(C(=O)c1ccccc1)cn2CC(=O)Nc1ccc2c(c1)OCCO2 | 3.9 | 26.0 | 16.8 | 29.9
CN1CC[C@@H]2[C@H]1C(=O)NC[C@H](CCC(=O)N1CCN(c3ccccn3)CC1)N2C | 12.2 | -1.9 | -22.0 | 71.6*
Cc1ncsc1CN1CCCC1c1nc(-c2ccccc2)n[nH]1 (configuration not stated) | 2.6 | -0.1 | 3.3 | -4.2
CCN(CC)C(=O)CC[C@H]1CNC(=O)[C@@H]2[C@@H](CCN2Cc2ccccn2)N1C | -3.4 | -0.2 | -0.2 | -91.5
CCOC(=O)C1CCCN(C(=O)C(=O)c2cn(CC(=O)N3CCCCC3)c3ccccc23)C1 (configuration not stated) | 5.4 | -3.9 | 1.8 | 79.9*
O=C(CN(Cc1ccccc1)S(=O)(=O)c1ccc(Cl)cc1)Nc1ccc(N2CCOCC2)cc1 | 0.0 | 1.7 | -1.7 | 37.4*
CC(C)NC(=O)c1cc2c(=O)n3ccccc3nc2n1Cc1ccccc1 | -4.0 | -5.8 | -4.3 | -14.0
Cc1cc(NC(=O)c2nnn(-c3ccccc3Cl)c2C)no1 | 2.2 | -0.8 | -1.6 | 5.7
O=C1c2ccccc2C2(CCCC2)C(=O)N1Cc1ccccc1 | 2.9 | 7.9 | -59.0 | 49.3*
O=C(Cc1ccc(-n2c(=O)c3ccccc3n(Cc3cc(=O)n4ccccc4n3)c2=O)cc1)NCCc1ccccc1 | 9.1 | 12.5 | 16.3 | 48.6*
CCOC(=O)CSc1nc2nccnc2c(=O)n1Cc1ccccc1Cl | 1.5 | -2.0 | 1.3 | -40.5
Cc1cc2ncc3c(n2n1)CCN(c1ccc([N+](=O)[O-])cc1)C3 | -4.1 | -12.1 | 3.1 | -6.5
CC(C)C(=O)NC1CCc2ncc(C(F)(F)F)n2C1 (configuration not stated) | -4.7 | 0.3 | -1.8 | 1.6
Cc1sc(NC(=O)CN2CCc3ccccc3C2)nc1-c1ccc2c(c1)CCN2C(=O)C(C)C | -17.3 | -10.2 | -24.0 | 47.4*
COc1ccc(OCCCC(=O)Nc2ccccc2-c2nc3ccccc3[nH]2)cc1 | 1.9 | -8.3 | 2.8 | 35.2*
Cc1nc(Nc2ccc(Oc3ccccc3)cc2)cc(-c2cccnc2)n1 | 9.2 | 4.0 | 7.2 | -0.8
O=C(CCc1ccccc1)Nc1cc(F)c2nc(N3CCCCC3)ccc2c1 | -2.4 | -2.5 | -1.6 | 70.4*
